Consider 51 molecules from ChEMBL document CHEMBL3988442, “University of Dundee, Small-Polar-MMV Screening Library” (2021).

Experiment [1] concerns the target T1, Aspartate--tRNA(Asp/Asn) ligase (Mycobacterium tuberculosis (strain ATCC 25618 / H37Rv)) (UniProt P9WFW3). Note: in the data most compounds retested in dose-response had high values.
T1 sequence (whole entry): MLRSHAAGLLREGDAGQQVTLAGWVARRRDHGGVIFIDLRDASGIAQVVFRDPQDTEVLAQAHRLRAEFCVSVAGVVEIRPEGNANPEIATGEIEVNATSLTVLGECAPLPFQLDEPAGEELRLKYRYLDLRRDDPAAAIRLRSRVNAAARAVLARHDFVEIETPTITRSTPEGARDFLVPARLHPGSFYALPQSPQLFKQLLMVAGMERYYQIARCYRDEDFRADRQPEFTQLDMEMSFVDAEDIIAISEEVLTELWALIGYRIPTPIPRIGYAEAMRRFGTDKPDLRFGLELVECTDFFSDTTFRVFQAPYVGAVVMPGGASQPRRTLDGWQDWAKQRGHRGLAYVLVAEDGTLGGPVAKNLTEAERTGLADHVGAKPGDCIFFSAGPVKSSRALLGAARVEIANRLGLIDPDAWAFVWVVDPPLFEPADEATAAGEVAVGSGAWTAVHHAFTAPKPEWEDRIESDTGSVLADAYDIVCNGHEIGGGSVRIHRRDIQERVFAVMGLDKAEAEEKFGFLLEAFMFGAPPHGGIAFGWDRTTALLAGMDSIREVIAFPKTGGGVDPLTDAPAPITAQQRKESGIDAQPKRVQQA
The experiment can be described thus: Assay for Asp RNA synthetase-1 from Mycobacterium tuberculosis. It is filed as functional. Details: scale not given: direction of the effect not stated beside the values. The note with it: 30 µM.

Experiment [2] has as its target Shiga toxin 2 (Escherichia coli O157:H7) (UniProt P09385+P09386). Nature of the experiment: E. coli 0.157:H7 Shiga Toxin SOP - stx2 screening assay. The arrangement: scale not given: direction of the effect not stated beside the values. The note with it: 30 µM. Type of experiment: functional.

In the case of `CCCc1nc(CN2CCCC2Cn2cncn2)cs1` (configuration not stated), the Percent Effect is -4.65% in experiment [1] and -7.55% in experiment [2].

For `CC1c2ncc(Cn3cncn3)n2CCN1C(=O)C1CCOCC1` (configuration not stated), the Percent Effect in experiment [1] is 3.23%; in experiment [2] it was -10.6%.

On to `O=C(c1cccc(Cl)c1)N1CC[C@H]2[C@H]1CCN2CC1CCOCC1`, for which the Percent Effect was -4.93% in experiment [1] and -25.2% in experiment [2].

As to `CNc1nc(CNC(=O)Nc2cccc(F)c2C)cs1`, the results for the Percent Effect in experiment [1] and in experiment [2] were -2.59% and 17.1%, respectively.

For the molecule `CCn1nc(C)c2ccn(CC(=O)NC3CCCC3)c(=O)c21`, the Percent Effect turned out to be 4.68% in experiment [1] and 12.1% in experiment [2].

As for `CCn1c(CN2CCC(O)(C(=O)OC)CC2)nc2c(F)cccc21`, the Percent Effect in experiment [1] was -3.57%; in experiment [2], -24.9%.

In the case of `O=C(NCC1CCOCC1)[C@@H]1C[C@@H]2CCN(Cc3ccco3)C[C@H]2O1`, the figures for the Percent Effect in experiment [1] and in experiment [2] were 0.32% and 4.1%, respectively.

Consider `Cn1ncc2c1CCCC2NCc1ccc(Cl)s1` (configuration not stated), for which the Percent Effect in experiment [1] was -3.2%; in experiment [2] it was 28.8%.

With `O=C(C1CCOCC1)N1CC[C@H]2C[C@@H](c3ccncn3)O[C@@H]2C1`, the Percent Effect in experiment [1] was 1.69%; in experiment [2], -27.6%.

As to `CCc1nc(C2CCCN2Cc2nc3ccccc3o2)no1` (configuration not stated), the Percent Effect in experiment [1] is -0.404%; in experiment [2], 9.5%.

In the case of `CC(Cn1cccn1)NC(=O)Nc1ccc(F)cc1` (configuration not stated), the Percent Effect in experiment [1] is 1.84%; in experiment [2], -31.3%.

For the molecule `CN(CC(=O)NC1(C#N)CCCC1)C1CCCN(c2cccnn2)C1` (configuration not stated), the Percent Effect in experiment [1] is 7.28%; in experiment [2], 21.9%.

Take `Cc1ncsc1C(=O)NCc1cccs1`: the Percent Effect in experiment [1] was -1.72%; in experiment [2] it was 1.3%.

Regarding `CCc1nnc2n1CCN(C(=O)c1ccc(-c3ccco3)nc1C)C2`, the figures for the Percent Effect in experiment [1] and in experiment [2] were -3.2% and -27.7%, respectively.

Turning to `CSC(C)C(=O)NCCCc1cc(N)n(-c2ccccc2)n1` (configuration not stated), the Percent Effect in experiment [1] is -3.65%; in experiment [2], -1.83%.

For `CC(C)(C)c1nnc(CN2CCCC(c3cc(C(N)=O)[nH]n3)C2)o1` (configuration not stated), the figures for the Percent Effect in experiment [1] and in experiment [2] were -0.781% and 19.9%, respectively.

As to `Cc1cc(N2CCCCCC2)n2nc(C)c(C)c2n1`, the figures for the Percent Effect in experiment [1] and in experiment [2] were 0.167% and 19.6%, respectively.

Take `Cn1cc(C2COC3(CCN(C(=O)c4ccc(F)cc4)CC3)C2)cn1` (configuration not stated): the figures for the Percent Effect in experiment [1] and in experiment [2] were 0.474% and 4.34%, respectively.

Turning to `O=C(c1cccc2[nH]ncc12)N1CCCC1c1noc(C2CC2)n1` (configuration not stated), the Percent Effect is -4.54% in experiment [1] and 0.232% in experiment [2].

Regarding `Cc1nccc(C2CN(Cc3cc[nH]n3)CCO2)n1` (configuration not stated), the values for the Percent Effect in experiment [1] and in experiment [2] were -1.53% and 2.02%, respectively.

Regarding `CC(C)c1nccn1-c1cccc(C2CCCN(C3CCCC3)C2)n1` (configuration not stated), the figures for the Percent Effect in experiment [1] and in experiment [2] were 3.46% and 3.04%, respectively.

In the case of `CC(OCC(F)(F)F)C(=O)Nc1ccc(-n2cncn2)nc1` (configuration not stated), the Percent Effect in experiment [1] is -0.432%; in experiment [2], 13.4%.

Consider `COc1cccc(S(=O)(=O)N2CCn3cnc(COCC4CC4)c3C2)c1`, for which the Percent Effect in experiment [1] is 6.08%; in experiment [2] it was 1.15%.

`CCCNCC1(O)CCCN(Cc2cccc(C)c2)C1=O` (configuration not stated): the Percent Effect in experiment [1] is -0.345%; in experiment [2] it was 0.574%.

Take `O=C(NCCNc1ncccn1)c1ccc(-c2ccco2)[nH]c1=O`: the Percent Effect in experiment [1] was 6.93%; in experiment [2], 10.7%.

With `Cc1ccc(N2CCCC(NCC(=O)NC3CCOCC3)C2)nn1` (configuration not stated), the figures for the Percent Effect in experiment [1] and in experiment [2] were 5.08% and -27.9%, respectively.

Turning to `Cc1nc(C)n(CC2CCCN2CCCOc2ccc(F)cc2)n1` (configuration not stated), the results for the Percent Effect in experiment [1] and in experiment [2] were -8.6% and 0.578%, respectively.

Consider `O=C(c1ccc[nH]1)N1C[C@H]2CN(Cc3cccc(F)c3)C(=O)[C@H]2C1`, for which the Percent Effect is 0.565% in experiment [1] and -9.53% in experiment [2].

On to `COc1cccc(CC2CN(C3CCN(C(C)=O)CC3)CCO2)c1` (configuration not stated), for which the values for the Percent Effect in experiment [1] and in experiment [2] were -4.28% and -26%, respectively.

As for `Cc1cccc(-c2[nH]ncc2CNCC2CCN(CC(C)O)CC2)c1` (configuration not stated), the Percent Effect in experiment [1] is 4.15%; in experiment [2] it was 20.1%.

On to `N#CCCN(CCC#N)C(=O)CN1CCCC1Cc1cccc(F)c1` (configuration not stated), for which the Percent Effect in experiment [1] was 5.73%; in experiment [2], -0.707%.

With `Cc1noc(C(C)C)c1C(=O)NCCN1CCCCCC1=O`, the Percent Effect in experiment [1] was 2.13%; in experiment [2], -4.24%.

With `CN(CCCOc1ccc(F)cc1)Cc1nc2c(cnn2C)c(=O)[nH]1`, the Percent Effect was -4.83% in experiment [1] and 26.6% in experiment [2].

As to `Cc1nnc(NCC2(c3ccc(Cl)cc3Cl)CCOCC2)c(C#N)c1C`, the Percent Effect in experiment [1] is 1.93%; in experiment [2], -16.4%.

For `Cc1nc(COC[C@@H]2CC[C@H]3[C@H](CCN3c3ncccn3)O2)cs1`, the Percent Effect in experiment [1] is 1.87%; in experiment [2] it was -14.4%.

In the case of `CCn1cnnc1CNC(=O)N1CCC(Cc2cccnc2)CC1`, the Percent Effect in experiment [1] was -1.93%; in experiment [2], 2.96%.

For the molecule `Cc1ccccc1Cc1cnc(NC(=O)C2CNC(=O)N2)s1` (configuration not stated), the Percent Effect in experiment [1] stood at 6.1%; in experiment [2], 3.51%.

For `COc1ccc(C)cc1NC(=O)Nc1cnc(N2CCN(C)CC2)nc1`, the Percent Effect in experiment [1] is 0.539%; in experiment [2], -18.8%.

`CCOc1ccc(C(C)NC(=O)N2CCC(C(N)=O)CC2)cc1OC` (configuration not stated): the results for the Percent Effect in experiment [1] and in experiment [2] were -0.725% and 10.2%, respectively.

With `O=C(C1CC=CC1)N1C[C@@H]2[C@@H](C1)OCC(=O)N2Cc1cccnc1`, the results for the Percent Effect in experiment [1] and in experiment [2] were 1.21% and -12.2%, respectively.

For `Cc1nc(-c2ccsc2)ccc1C(=O)NCCC(=O)N1CCCC1`, the values for the Percent Effect in experiment [1] and in experiment [2] were 0.0333% and -18.4%, respectively.

Regarding `COCCN1CC[C@]2(CN(C(=O)c3cccs3)C[C@H]2C)C1=O`, the results for the Percent Effect in experiment [1] and in experiment [2] were 1.59% and -8.13%, respectively.

Consider `Nc1nc(C2CCN(C(=O)c3cscn3)CC2)cs1`, for which the Percent Effect was 2.54% in experiment [1] and -10.9% in experiment [2].

For `O=C(c1ccc(F)c(F)c1)N1CCCC1CN1CCCC1` (configuration not stated), the values for the Percent Effect in experiment [1] and in experiment [2] were -3.65% and -41.7%, respectively.

`Cc1cnn(CC2CCCCN2C(=O)c2ccc3[nH]nnc3c2)c1` (configuration not stated): the Percent Effect came out at 0.548% in experiment [1] and 30.9% in experiment [2].

Take `Cc1cc(C)c2nc(CN3CCOC(CCO)C3)cc(O)c2c1` (configuration not stated): the Percent Effect in experiment [1] was -0.725%; in experiment [2] it was -15.7%.

Consider `Cn1cc(CN2CCOC3(CCCN(C(=O)c4ccco4)C3)C2)cn1` (configuration not stated), for which the values for the Percent Effect in experiment [1] and in experiment [2] were -0.297% and -4.96%, respectively.

With `CC(C)(O)CN1CCN(C(=O)c2cccnc2O)CC1`, the Percent Effect was -6.95% in experiment [1] and 9.08% in experiment [2].

On to `Cc1nc(CN2CCC3(CCCN(Cc4cnn(C)c4)C3)C2=O)cs1` (configuration not stated), for which the Percent Effect was -3.23% in experiment [1] and -23.7% in experiment [2].

For `Cc1noc(CCCC(=O)NC(C)c2cccnc2)n1` (configuration not stated), the Percent Effect is -0.922% in experiment [1] and 31.2% in experiment [2].

In the case of `CN(Cc1ccco1)Cc1ccccc1CNC(=O)c1cc[nH]n1`, the Percent Effect in experiment [1] worked out at 0.435%; in experiment [2], 9.38%.
